According to PubChem BioAssay:
Activity calls are given as the source filed them.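 The calls were made as follows, unless noted: active = visually confirmed hit in the image check and inhibition above 20%; inconclusive = visually confirmed hit but inhibition not above 20%; inactive = no visual hit in the image check.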

test system: not listed separately; assay: inhibitors of E-selectin induction by TNFa, primary screen, imaging, HUVEC, immunofluorescence, MLSMR starter and 10KST1 sets (AID 487); details: HUVEC TNFalpha-induced E-selectin immunofluorescence imaging, at 2 µM; inhibition: stronger effect = higher value; nuclei count: measured here: cell number, toxicity;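 as to inhibition: signal is fraction of cell area covered by stained E-selectin grains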;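 as to nuclei count: 100% = median nuclei count of all wells on the same plate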

Compound | inhibition | nuclei count [%]
Cn1c(SCC(=O)c2ccc(-c3ccccc3)cc2)nnc1-c1ccco1 | -7.1% (inactive) | 118
Cc1ccccc1NC(=O)CSc1nnc(Cc2cccn2C)n1-c1ccc(F)cc1 | -61% (inactive) | 114
CC(=O)N1CCc2c(sc(NC(=O)c3ccc(S(=O)(=O)N(C)C)cc3)c2C#N)C1 | 7.9% (inactive) | 93
Cc1c(NC(=O)c2nn(C)c(=O)c3ccccc23)c(=O)n(-c2ccccc2)n1C | -56.3% (inactive) | 136
CCOC(=O)C1C(=O)N(C(=O)c2ccc(OC)cc2)CC1c1ccccc1 (stereo not given) | -39.2% (inactive) | 128
C=CCSc1nnc(-c2cccnc2)o1 | 19.1% (inactive) | 78.2
O=C(CCCn1c(=S)[nH]c2cc3c(cc2c1=O)OCO3)N1CCN(c2ccccc2F)CC1 | 0.1% (inactive) | 112
COc1ccc(OCC(=O)Nc2ccc(N3CCOCC3)c(Cl)c2)cc1 | -144% (inactive) | 109
CCNc1ccc2c(Cl)cc(=O)oc2c1 | -6.6% (inactive) | 98.3
Cc1cc(Br)ccc1NC(=O)CCN1C(=O)c2ccncc2C1=O | 39.2% (inactive) | 89.7
CC(=O)Nc1ccc(S(=O)(=O)N2CCN(C(=O)CCC3CCCC3)CC2)cc1 | -42.2% (inactive) | 129
Cc1ccccc1NC(=O)C1CCCN(S(=O)(=O)c2cccc3cccnc23)C1 (stereo not given) | -45.4% (inactive) | 112
C(#Cc1ccccc1)Cn1nnc2ccccc21 | -5% (inactive) | 103
COc1ccccc1N1CCN(C/C(O)=C(\C#N)c2nc(-c3ccccc3)cs2)CC1 | -33.4% (inactive) | 119
Cn1c(CN2CCOCC2)nnc1SCC(=O)NCCc1ccccc1 | -161% (inactive) | 210
Nc1nc(CSc2nc3ccccc3[nH]2)nc(N2CCOCC2)n1 | -51% (inactive) | 111
CN1CCN(c2nc(-c3ccncc3)nc3ccccc23)CC1 | -133% (inactive) | 120
Cc1cc(=O)[nH]c(SCC(=O)NCc2ccco2)n1 | 12.5% (inactive) | 98
COc1ccc(NC(=O)NCCN2C(=O)C3C4C=CC(C4)C3C2=O)cc1 (stereo not given) | -25.1% (inactive) | 110
CCC(=O)c1ccc(OCC(O)CN2CCN(S(=O)(=O)N3CCCCC3)CC2)cc1 (stereo not given) | -47.7% (inactive) | 184

Compound | inhibition | nuclei count [%]
O=C(c1cccs1)N(Cc1ccco1)Cc1cc2ccccc2[nH]c1=O | -40% (inactive) | 84.3
COc1cccc(NC(=O)C2CCN(c3ncccn3)CC2)c1 | -62.3% (inactive) | 129
CC(=O)Nc1ccc(-c2nn[nH]n2)cc1Cl | 0.8% (inactive) | 97.8
COc1cccc(N(C(=O)c2ccco2)C(C(=O)NC2CCCC2)c2ccc(N(C)C)cc2)c1 (stereo not given) | 5.4% (inactive) | 77.9
CCN(CC)C(=O)C1CCC(CNS(=O)(=O)c2cccc3cccnc23)CC1 (stereo not given) | -26.3% (inactive) | 114
COc1ccc(C(=O)COC(=O)CCn2nnc(-c3cccs3)n2)cc1 | 56.4% (inactive) | 73.7
Fc1cccc(-c2cc3nc4c(c(N5CCN(c6cnccn6)CC5)n3n2)CCCC4)c1 | -80.1% (inactive) | 100
Cc1ccc(Nc2cc(C)nc3ncnn23)c(Cl)c1 | -65.9% (inactive) | 104
O=C1CCC(c2ccccc2)N1C(=O)c1cccnc1 (stereo not given) | -57.8% (inactive) | 111
CC1CCc2c(sc3c2C2=NS(=O)(=O)CCN2C=N3)C1 (stereo not given) | -5.5% (inactive) | 108
CCn1c(SCc2nc(-c3cccs3)no2)nnc1-c1c[nH]c2ccccc12 | -1.6% (inactive) | 102
CC(CN1CCCCC1)OC(=O)c1ccc2c(c1)OCO2 (stereo not given) | -45.9% (inactive) | 103
CN1CCN(S(=O)(=O)c2ccc(NC(=O)Nc3cccc(Cl)c3)cc2)CC1 | 36.5% (inactive) | 114
CCC(C)OC(=O)c1[nH]c2c(c1C)C(=O)CC(c1ccc(N(C)C)cc1)C2 (stereo not given) | -31.4% (inactive) | 125
COc1cccc(C=Nc2ccc3c(c2)OCCO3)c1O | 25.8% (inactive) | 83.4
O=C(Cn1ncc2c1-c1ccccc1OC2)Nc1ccc(Cl)cn1 | -55% (inactive) | 116
CCOC(=O)c1c(C)n(C)c2c(C)cc(O)c(OC(C)=O)c12 | -12.4% (inactive) | 109
COc1ccccc1CCNC(=O)C1CCCO1 (stereo not given) | -45.2% (inactive) | 98.9
CCCSc1nnc2nc3c(nn12)c1ccccc1n3C | 5.3% (inactive) | 107
CCN(CCNC(=O)C1CCN(S(=O)(=O)c2cccc3cccnc23)CC1)c1ccccc1 | 2.5% (inactive) | 108

target: Voltage-gated potassium channel subunit beta-2 (Rattus norvegicus) (UniProt P62483); assay: KvBeta enzyme negative modulators, primary screen, biochemical, NADPH fluorescence (AID 622;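 active = fluorescence slope higher than the sample average by over 3 SD, cut at about -0.22 in these data, passing the limit was not always enough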;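 also: slope of raw intensity against log time taken from 70 to 1610 s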); details: recombinant KvBeta, 4-cyanobenzaldehyde reduction, at 10 µM, stronger effect = higher value
Sequence (P62483 whole entry, looked up): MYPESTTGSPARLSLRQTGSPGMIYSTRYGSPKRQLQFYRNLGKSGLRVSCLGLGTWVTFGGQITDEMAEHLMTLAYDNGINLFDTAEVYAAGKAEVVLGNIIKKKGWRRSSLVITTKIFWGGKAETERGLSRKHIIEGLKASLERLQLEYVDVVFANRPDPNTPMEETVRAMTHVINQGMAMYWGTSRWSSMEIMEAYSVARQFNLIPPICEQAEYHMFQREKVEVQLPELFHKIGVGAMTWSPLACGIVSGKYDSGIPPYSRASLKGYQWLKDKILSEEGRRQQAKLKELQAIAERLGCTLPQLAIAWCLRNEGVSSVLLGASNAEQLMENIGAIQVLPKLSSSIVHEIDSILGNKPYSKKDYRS

Compound | fluorescence slope
Cn1c(SCC(=O)c2ccc(-c3ccccc3)cc2)nnc1-c1ccco1 | -0.516 (inactive)
Cc1ccccc1NC(=O)CSc1nnc(Cc2cccn2C)n1-c1ccc(F)cc1 | -0.618 (inactive)
CC(=O)N1CCc2c(sc(NC(=O)c3ccc(S(=O)(=O)N(C)C)cc3)c2C#N)C1 | -0.52 (inactive)
Cc1c(NC(=O)c2nn(C)c(=O)c3ccccc23)c(=O)n(-c2ccccc2)n1C | -0.496 (inactive)
CCOC(=O)C1C(=O)N(C(=O)c2ccc(OC)cc2)CC1c1ccccc1 (stereo not given) | -0.384 (inactive)
C=CCSc1nnc(-c2cccnc2)o1 | -0.539 (inactive)
O=C(CCCn1c(=S)[nH]c2cc3c(cc2c1=O)OCO3)N1CCN(c2ccccc2F)CC1 | -0.501 (inactive)
COc1ccc(OCC(=O)Nc2ccc(N3CCOCC3)c(Cl)c2)cc1 | -0.488 (inactive)
CCNc1ccc2c(Cl)cc(=O)oc2c1 | -0.255 (inactive)
Cc1cc(Br)ccc1NC(=O)CCN1C(=O)c2ccncc2C1=O | -0.51 (inactive)
CC(=O)Nc1ccc(S(=O)(=O)N2CCN(C(=O)CCC3CCCC3)CC2)cc1 | -0.581 (inactive)
Cc1ccccc1NC(=O)C1CCCN(S(=O)(=O)c2cccc3cccnc23)C1 (stereo not given) | -0.554 (inactive)
C(#Cc1ccccc1)Cn1nnc2ccccc21 | -0.336 (inactive)
COc1ccccc1N1CCN(C/C(O)=C(\C#N)c2nc(-c3ccccc3)cs2)CC1 | -0.56 (inactive)
Cn1c(CN2CCOCC2)nnc1SCC(=O)NCCc1ccccc1 | -0.613 (inactive)
Nc1nc(CSc2nc3ccccc3[nH]2)nc(N2CCOCC2)n1 | -0.449 (inactive)
CN1CCN(c2nc(-c3ccncc3)nc3ccccc23)CC1 | -0.41 (inactive)
Cc1cc(=O)[nH]c(SCC(=O)NCc2ccco2)n1 | -0.57 (inactive)
COc1ccc(NC(=O)NCCN2C(=O)C3C4C=CC(C4)C3C2=O)cc1 (stereo not given) | -0.54 (inactive)
CCC(=O)c1ccc(OCC(O)CN2CCN(S(=O)(=O)N3CCCCC3)CC2)cc1 (stereo not given) | -0.592 (inactive)

Compound | fluorescence slope
O=C(c1cccs1)N(Cc1ccco1)Cc1cc2ccccc2[nH]c1=O | -0.343 (inactive)
COc1cccc(NC(=O)C2CCN(c3ncccn3)CC2)c1 | -0.437 (inactive)
CC(=O)Nc1ccc(-c2nn[nH]n2)cc1Cl | -0.546 (inactive)
COc1cccc(N(C(=O)c2ccco2)C(C(=O)NC2CCCC2)c2ccc(N(C)C)cc2)c1 (stereo not given) | -0.44 (inactive)
CCN(CC)C(=O)C1CCC(CNS(=O)(=O)c2cccc3cccnc23)CC1 (stereo not given) | -0.497 (inactive)
COc1ccc(C(=O)COC(=O)CCn2nnc(-c3cccs3)n2)cc1 | -0.426 (inactive)
Fc1cccc(-c2cc3nc4c(c(N5CCN(c6cnccn6)CC5)n3n2)CCCC4)c1 | -0.622 (inactive)
Cc1ccc(Nc2cc(C)nc3ncnn23)c(Cl)c1 | -0.491 (inactive)
O=C1CCC(c2ccccc2)N1C(=O)c1cccnc1 (stereo not given) | -0.512 (inactive)
CC1CCc2c(sc3c2C2=NS(=O)(=O)CCN2C=N3)C1 (stereo not given) | -0.582 (inactive)
CCn1c(SCc2nc(-c3cccs3)no2)nnc1-c1c[nH]c2ccccc12 | -0.34 (inactive)
CC(CN1CCCCC1)OC(=O)c1ccc2c(c1)OCO2 (stereo not given) | -0.586 (inactive)
CN1CCN(S(=O)(=O)c2ccc(NC(=O)Nc3cccc(Cl)c3)cc2)CC1 | -0.614 (inactive)
CCC(C)OC(=O)c1[nH]c2c(c1C)C(=O)CC(c1ccc(N(C)C)cc1)C2 (stereo not given) | -0.506 (inactive)
COc1cccc(C=Nc2ccc3c(c2)OCCO3)c1O | -0.501 (inactive)
O=C(Cn1ncc2c1-c1ccccc1OC2)Nc1ccc(Cl)cn1 | -0.573 (inactive)
CCOC(=O)c1c(C)n(C)c2c(C)cc(O)c(OC(C)=O)c12 | -0.467 (inactive)
COc1ccccc1CCNC(=O)C1CCCO1 (stereo not given) | -0.401 (inactive)
CCCSc1nnc2nc3c(nn12)c1ccccc1n3C | -0.519 (inactive)
CCN(CCNC(=O)C1CCN(S(=O)(=O)c2cccc3cccnc23)CC1)c1ccccc1 | -0.569 (inactive)
